Reference: PubChem BioAssay AID493026 (Johns Hopkins Ion Channel Center, 2011)
In all, about 1,000 compounds went through this assay and about 150 (15%) were called active.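 Rule for the calls: active = activity change at least 3 SD of negative controls below their mean in both duplicate wells; inactive = the rest.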 Shown is part of a subset that was picked to be rich in actives.

biological target: Potassium voltage-gated channel subfamily KQT member 1 (Homo sapiens) (UniProt P51787); test: human KCNQ1 channel inhibition, counter-screen for KCNQ2 inhibitor project, cell-based, FluxOR thallium flux (AID 493026); conditions: KCNQ1-expressing cells, FluxOR thallium flux fluorescence, at 10 µM; hits give low values;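 note: CHO cells stably transfected with KCNQ1 and depolarized by potassium stimulus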;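 for activity change, negative = inhibition: peak minus minimum fluorescence over baseline after thallium addition; 0% = vehicle negative control and -100% = blank without thallium stimulus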
Sequence (P51787 whole entry, looked up): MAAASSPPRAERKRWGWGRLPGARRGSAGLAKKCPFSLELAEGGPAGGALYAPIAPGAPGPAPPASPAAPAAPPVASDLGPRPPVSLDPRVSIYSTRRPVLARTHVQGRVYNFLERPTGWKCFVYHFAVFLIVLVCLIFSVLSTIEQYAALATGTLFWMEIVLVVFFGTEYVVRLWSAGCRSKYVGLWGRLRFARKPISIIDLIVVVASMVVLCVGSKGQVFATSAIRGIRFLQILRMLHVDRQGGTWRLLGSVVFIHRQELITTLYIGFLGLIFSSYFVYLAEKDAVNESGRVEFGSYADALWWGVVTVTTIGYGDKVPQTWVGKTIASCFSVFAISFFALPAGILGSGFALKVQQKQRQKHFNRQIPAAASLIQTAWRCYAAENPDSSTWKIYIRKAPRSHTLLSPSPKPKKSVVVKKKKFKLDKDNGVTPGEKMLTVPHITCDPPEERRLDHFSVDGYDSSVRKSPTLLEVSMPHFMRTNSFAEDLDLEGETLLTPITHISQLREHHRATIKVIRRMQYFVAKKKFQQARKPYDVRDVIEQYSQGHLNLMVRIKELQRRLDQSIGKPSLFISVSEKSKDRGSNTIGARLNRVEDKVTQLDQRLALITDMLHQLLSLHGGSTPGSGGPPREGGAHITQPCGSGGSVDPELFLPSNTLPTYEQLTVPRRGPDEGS

SMILES | activity change, negative = inhibition
CN(C)CC1Oc2ccccc2OC1(O)c1ccccc1 (configuration not stated) | -30.5% (active)
O=C(NC(c1ccc(Cl)cc1)P(=O)(Oc1ccccc1)Oc1ccccc1)OCc1ccccc1 (configuration not stated) | inactive
